Bioassay records as filed in PubChem BioAssay.
Shown is part of a subset that was picked to be rich in hits.
GFP derepression – epigenetic modulators derepressing GFP locus in mouse cells. 0.09% of 68,000 active. Potency, µM (doses to about 46.1 µM), for inactives: at the top dose GFP derepression (activation). mouse C127i GFP locus derepression, cytometry, 30 h. AID 597; further: % of control where 0% means no effect
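Locus derepression in mouse mammary C127i cells whose integrated CMV-GFP reporter is normally silent; GFP expression after 30 h compound treatment was quantified by counting fluorescent cells.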
Ub-GFP proteasome – proteasome inhibitors stabilizing ubiquitin-GFP reporter; Ubiquitin-GFP reporter cells, proteasome inhibition, GFP fluorescence; response scale: untreated = 0%, 10 µM MG-132 = 100%; Potency, µM (titrated, usually from 45.9 µM), for the others: at the highest dose activation (GFP accumulation), usual class: activators; 67,000 tested, under 10 active; AID 526; active means well fitted activation curve with a large enough effect, not every such curve was filed as active; further: potency means the concentration at half of the fitted maximal effect
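Proteasome blockade was scored as a rise in GFP-expressing U2OS cells carrying a ubiquitin(G76V)-GFP construct, imaged after 4 hr compound treatment at 37 °C across a 46 uM–2.9 nM series.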
USP2a inhib – blocks human ubiquitin-specific protease USP2a | USP2a enzymatic assay, qHTS inhibition | O75604 | Potency, µM (titrated, usually from 38.3 µM), for inactives: top-dose activity change, negative = inhibition, usual class: inhibitors | 0.1% of 60,000 active; further: potency means the concentration at half of the fitted maximal effect; nearly all actives have a fitted effect of over 60% in size
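20 nM USP2 core + cpd, 30 min RT; add 20 nM Ub-PLA2/20 uM NBD C6-HPC; read Ex460/Em535 at 0 h and 2.5 h. Normalized to NEM; qHTS curve fit/classification.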
GBA activity – modulators of human glucocerebrosidase. Potency, µM. P04062. 1.1% of 48,000 active. purified enzyme, resorufin glucoside fluorescence (screen aimed at inhibitors), 20 min; in the data active means potency below about 15 µM;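 further: potency means the concentration at half of the fitted maximal effect; the screen sought inhibitors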
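Normal human glucocerebrosidase (0.2 nM final) was assayed with resorufin β-D-glucopyranoside (30 uM final) in 50mM citric acid/KH2PO4, 10mM sodium taurocholate, 0.01% tween-20, pH 5.9. Compounds were titrated; fluorescence (Ex 548, Em 600) read after 20 min at RT.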
HBB splice mod – hemoglobin beta splicing modulation; Potency, µM (highest dose often 46.1 µM), without a hit: at the top dose activation, usual class: activators; HBB splicing reporter cell assay, activation; EGFP reporter with mutant IVS2-654 intron; response scale: normalised to 500 nM splice-correcting PNA; 0.06% of 65,000 active; further: potency means the concentration at half of the fitted maximal effect; 0% is about no effect
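HeLa cells stably expressing EGFP interrupted by mutant beta-globin intron 2 (IVS2-654), 500/well in 2% FCS. Treated with compound for 2 days at 37C. Splicing correction scored as total well GFP intensity (488 nm excitation, 500-520 nm emission); 500 nM antisense PNA served as control.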
* marks the source's active call; other numbers are inactive results; . = no result given; ! = a repeat was not active; [ ] = remark or other dose. Unless noted, the call rests on the fitted dose curve; in most records, active means well fitted curve in the direction sought with a large enough effect; inconclusive means small, poorly fitted or top-dose-only effect, or another doubt; inactive means no such curve, though single readings can be large; an effect the other way counts as inactive or inconclusive.

SMILES | GFP derepression | Ub-GFP proteasome | USP2a inhib | GBA activity | HBB splice mod
CC(=O)[O-].CC(=O)[O-].CC(=O)[O-].[Cr+3] | . | . | . | . | 2%
CC(C)(C)C(=O)C1C(=O)c2ccccc2C1=O | . | . | . | . | 16µM*
O=C1NC(=O)C(=O)C(=O)N1 | . | . | 10µM* | . | .
Cc1ccc(O)cc1C | . | . | . | . | 1%
CCC(C)NC(=O)c1c(N)n(Cc2ccc3c(c2)OCO3)c2nc3ccccc3nc12 (configuration not stated) | 3% | 0% | 34% | 15* | 7%[1.84 µM]
CC(=O)O.CC(=O)O.[Cd] | . | . | 2.5µM* | . | .
Cc1cc(N2CCOCC2)nc2ccc(NC(=O)CCC(=O)N3CCC4(CC3)OCCO4)cc12 | -2% | -8% | 6% | 4.7* | 0%
Cc1c2ccncc2c(C)c2c1[nH]c1ccccc12 | 13µM*! | -5%[20.5 µM] | 2% | . | 13µM*
O=S(=O)(c1ccccc1)N1CN2CCN(C2)C1 | 4% | -3% | -10% | 14* | -5%
CNc1ccc2oc(C[C@@H]3O[C@@]4(CC[C@H]3C)O[C@@H]([C@@H](C)C(=O)c3ccc[nH]3)[C@@H](C)C[C@H]4C)nc2c1C(=O)O | -1% | -2% | . | . | 0%
Oc1c(Cl)cc(Cl)cc1Cl | . | . | . | . | 0%
COC(=O)[C@@H]1C[C@@H]1[C@@H](NP(=O)(c1ccccc1)c1ccccc1)c1ccccc1 | . | . | . | . | 0%
CC(=O)Nc1nnc(SCC(=O)NCCOc2ccccc2)s1 | 7% | -6% | 7.9µM* | . | -1%
CC(C)C[C@H]1C(=O)N2CCC[C@@H]2[C@]2(O)O[C@](NC(=O)[C@H]3C=C4c5cccc6[nH]cc(c56)C[C@H]4N(C)C3)(C(C)C)C(=O)N12 | -2%[9.22 µM] | -1% | . | . | .
c1ccc(C[N+]23CN4CN(CN(C4)C2)C3)cc1 | 5%[9.22 µM] | 8%[9.17 µM] | . | . | 2%[9.22 µM]
Cc1ccc2ccccc2c1C | . | . | . | . | 0%
